Measured values as given in PubChem BioAssay.
“And” between values parts separate entries of the source, which are not always exact repeats. Equal values may be shown once. The source made the active and inactive calls.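 Rule for the calls, unless noted: active = normalized viability below 100% at a tested concentration; inactive = the rest.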

Tests used:
[1] = blockers of polyQ-driven CASP3 activation – cell-based (AID 1583); settings: polyglutamine-induced caspase-3 activation, cell assay; stronger effect = higher value;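 tested at 10 µM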
[2] = compounds altering viability of human ES cells (AID 493140; call rule not given here;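 note: cells exposed to compounds for four days before counting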); settings: human embryonic stem cell survival screen; stronger effect = higher value
[3] = stimulators of insulin release from INS-1E, primary screen, cell-based, 5 mM glucose, NPC library (AID 1117329;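 active = compound raises insulin release from rat beta cells at 5 mM glucose, no numeric limit stated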); settings: rat INS-1E insulin secretion, at 10 µM, stronger effect = higher value
[4] = growth inhibition of GSK3B-pretreated HCT116 cells – cell-based, CellTiter-Glo, 0.2 to 20 µM (AID 1117336;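 active = compounds lowering colon cancer cell viability after pretreatment blocking the GSK3B kinase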); settings: HCT116 viability after GSK3B inhibitor, at 20 µM, stronger effect = higher value
[5] = inhibition of endothelial tube formation, primary screen, imaging, VEGF stimulated, CD31 staining, tube area, NPC library (AID 1117340;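 active = compound that reduces growth-factor-driven endothelial tube area in a mixed cell culture, no cutoff stated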); settings: VEGF-stimulated ADSC/ECFC co-culture, at 10 µM, stronger effect = higher value
[6] = GLP1 release stimulators, primary, NCI-H716, NPC library (AID 1117341;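 active = compound raises GLP1 secretion from the human gut endocrine cells, with no numeric limit stated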); settings: NCI-H716 cells, at 10 µM, stronger effect = higher value
[7] = HCT116 colon cancer cell growth inhibition, primary screen, CellTiter-Glo luminescence, NPC library (AID 1117342;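 active = compounds that lower survival of HCT116 colon cancer cells in the luminescence readout, no numeric limit stated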); settings: at 20 µM (top of the series)
[8] = reduced SW480 viability measured with CellTiter-Glo, NPC library, primary (AID 1117343;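 active = compounds that lower viability of the colon cancer cells in the luminescence readout, with no numeric limit stated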); settings: CellTiter-Glo luminescence; at 20 µM (top of the series) unless noted
[9] = NPC library primary testing for decreased DLD-1 cell viability via CellTiter-Glo (AID 1117346;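 active = compounds that lower survival of DLD-1 colon cancer cells in the luminescence readout, no cutoff given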); settings: DLD-1 viability, CellTiter-Glo luminescence; at 20 µM (top of the series)
[10] = target: 6-phosphogluconate dehydrogenase, decarboxylating (Homo sapiens) (UniProt P52209); test: inhibition of human phosphogluconate dehydrogenase – biochemical, recombinant enzyme, NADPH absorbance, primary screen (AID 1159550;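 active = at least 20% inhibition of 6-phosphogluconate dehydrogenase activity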); settings: recombinant 6PGD, NADPH absorbance 341 nm; at 10 µM; stronger effect = higher value
[11] = modulation of C. elegans fzo-1 (AID 1259413; call rule not given here;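 note: fzo-1 mutant C. elegans worms in liquid wells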); settings: C. elegans fzo-1 modulator screen, mean read-out; stronger effect = higher value
[12] = EMT-state selective cytotoxicity in co-culture – imaging, PC-3E GFP, TEM4-18 mCherry, primary screen (AID 1345086;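 active = compounds killing one labelled cell type while sparing the other, by normalised counts and ratio limits, not self-fluorescent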;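 for all read-outs here: cells exposed to compound for 72 h before imaging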;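 for red/green cell ratio (normalised): normalised mesenchymal count divided by normalised epithelial count so high means epithelial killing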); settings: PC-3E GFP / TEM4-18 mCherry co-culture, imaging cell counts, at 1 µM; for red/green cell ratio (normalised): actives lie on both sides, counts scaled to control wells, 1 = unselective
[13] = MELAS cybrid and Rieske KO viability enhancers – cell-based, MELAS cybrids, Rieske KO mouse fibroblasts, CellTiter-Glo, primary screen (AID 1508586;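 active = mean z-score across replicates of 1.96 or higher in either the MELAS or the Rieske mutant cell line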;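 note: z relative to plate mean and SD of compound and empty wells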); settings: low glucose
[14] = target: NAD(+) hydrolase SARM1 (Homo sapiens) (UniProt Q6SZW1); test: blocking NAD cleavage by SARM1 SAM-TIR – cell lysate, NAD-Glo luminescence (AID 1508614;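 active = compound whose remaining NAD level is above about 45 nM, limit read from the data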;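 note: higher remaining NAD means stronger inhibition of SARM1 NADase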); settings: SAM-TIR HEK293T lysate NADase, at 1 µM, stronger effect = higher value
[15] = target: Mitogen-activated protein kinase 7 (Homo sapiens) (UniProt Q13164); test: Gal4-ERK5 driven luciferase induction – cell-based, HTS, primary screen (AID 1508626;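 active = luciferase signal above three times the same-plate solvent-only control wells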;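 note: luciferase driven by Gal4-ERK5 fusion binding five Gal4 sites before minimal TATA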); settings: HeLa Gal4-ERK5 transactivation, 18 h, at 5 µM, stronger effect = higher value
[16] = galactose survival enhancers in mitochondrial complex I cybrids – cell-based, galactose medium, ATP luminescence, primary screen (AID 1645843;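 active = z-score of at least 1.8 in each of two replicates, scored against plate mean and spread of sample wells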;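 note: positive z means more ATP and so rescue of galactose-driven cybrid death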); settings: complex I mutant cybrid cells, 72 h, stronger effect = higher value
[17] = Wnt pathway potentiators raising nuclear beta-catenin – imaging, WNT3A-conditioned medium, mouse C2C12, NPC library, primary screen (AID 1117326; in the data active = nuclear beta-catenin stimulation mostly above about 4.2%, no sharp cut-off; inactive = mostly below about 10%); settings: stronger effect = higher value
[18] = viability loss with induced miR-34 in A549 – imaging, A549 dox-inducible miR-34, nuclei and caspase counts, primary screen (AID 1347080;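 active = compounds whose cell count with miR-34 switched on is under 0.7 times the count with it off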); settings: A549 miR-34 inducible, Hoechst nuclei count, 48 h
[19] = drug combination growth inhibition, ovarian cancer – cell-based, oncology-focused library, rucaparib conditional, profiling panel (AID 1508598); settings: patient-derived ovarian cancer cells, CellTiter-Glo viability, 144 h, stronger effect = lower value
[20] = measured here: epithelial PC-3E GFP cell survival
[21] = measured here: mesenchymal TEM4-18 mCherry cell survival
[22] = MELAS cybrid survival, CellTiter-Glo 48 h, stronger effect = higher value
[23] = Rieske KO mouse fibroblast survival, CellTiter-Glo 72 h

Chain of Mitogen-activated protein kinase 7 (Homo sapiens) (Q13164 whole entry, looked up, the tested form may be a part): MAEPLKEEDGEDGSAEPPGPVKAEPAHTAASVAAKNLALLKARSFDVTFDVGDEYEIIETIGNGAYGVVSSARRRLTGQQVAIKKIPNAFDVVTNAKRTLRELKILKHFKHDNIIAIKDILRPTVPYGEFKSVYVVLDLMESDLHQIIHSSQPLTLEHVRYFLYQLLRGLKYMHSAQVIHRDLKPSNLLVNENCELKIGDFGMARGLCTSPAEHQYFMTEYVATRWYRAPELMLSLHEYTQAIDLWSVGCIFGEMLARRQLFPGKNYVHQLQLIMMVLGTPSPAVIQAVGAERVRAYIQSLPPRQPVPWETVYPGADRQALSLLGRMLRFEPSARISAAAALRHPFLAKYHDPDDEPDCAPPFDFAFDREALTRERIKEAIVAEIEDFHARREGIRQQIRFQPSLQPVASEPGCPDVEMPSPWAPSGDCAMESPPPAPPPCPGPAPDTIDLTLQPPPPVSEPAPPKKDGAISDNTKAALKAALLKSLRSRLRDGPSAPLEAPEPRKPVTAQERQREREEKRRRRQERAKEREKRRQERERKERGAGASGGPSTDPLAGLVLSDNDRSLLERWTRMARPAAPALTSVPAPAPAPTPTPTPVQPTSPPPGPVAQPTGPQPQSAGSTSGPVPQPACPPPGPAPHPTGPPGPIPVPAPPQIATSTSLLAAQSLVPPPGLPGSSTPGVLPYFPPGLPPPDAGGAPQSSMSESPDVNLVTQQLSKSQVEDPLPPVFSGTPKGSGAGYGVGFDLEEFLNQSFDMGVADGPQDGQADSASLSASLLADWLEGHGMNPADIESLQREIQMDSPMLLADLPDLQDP
Chain of NAD(+) hydrolase SARM1 (Homo sapiens) (Q6SZW1 whole entry, looked up, the tested form may be a part): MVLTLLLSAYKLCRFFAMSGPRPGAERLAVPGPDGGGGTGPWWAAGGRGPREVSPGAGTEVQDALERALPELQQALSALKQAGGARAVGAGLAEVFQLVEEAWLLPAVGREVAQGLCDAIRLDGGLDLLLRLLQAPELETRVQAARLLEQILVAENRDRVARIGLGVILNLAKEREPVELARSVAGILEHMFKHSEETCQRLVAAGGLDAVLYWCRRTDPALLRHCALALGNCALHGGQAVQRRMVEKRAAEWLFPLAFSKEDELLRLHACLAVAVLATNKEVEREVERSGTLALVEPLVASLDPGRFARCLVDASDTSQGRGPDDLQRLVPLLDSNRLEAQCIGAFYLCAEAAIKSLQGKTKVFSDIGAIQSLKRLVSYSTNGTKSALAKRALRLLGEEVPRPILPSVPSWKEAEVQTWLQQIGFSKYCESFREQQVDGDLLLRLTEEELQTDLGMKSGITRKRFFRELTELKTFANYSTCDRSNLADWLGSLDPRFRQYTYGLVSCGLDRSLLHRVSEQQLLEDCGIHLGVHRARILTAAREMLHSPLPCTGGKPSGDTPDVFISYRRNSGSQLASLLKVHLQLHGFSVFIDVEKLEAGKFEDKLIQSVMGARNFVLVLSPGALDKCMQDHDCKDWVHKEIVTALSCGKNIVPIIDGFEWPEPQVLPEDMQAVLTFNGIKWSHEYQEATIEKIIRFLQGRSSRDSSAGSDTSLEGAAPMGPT
Chain of 6-phosphogluconate dehydrogenase, decarboxylating (Homo sapiens) (P52209 whole entry, looked up): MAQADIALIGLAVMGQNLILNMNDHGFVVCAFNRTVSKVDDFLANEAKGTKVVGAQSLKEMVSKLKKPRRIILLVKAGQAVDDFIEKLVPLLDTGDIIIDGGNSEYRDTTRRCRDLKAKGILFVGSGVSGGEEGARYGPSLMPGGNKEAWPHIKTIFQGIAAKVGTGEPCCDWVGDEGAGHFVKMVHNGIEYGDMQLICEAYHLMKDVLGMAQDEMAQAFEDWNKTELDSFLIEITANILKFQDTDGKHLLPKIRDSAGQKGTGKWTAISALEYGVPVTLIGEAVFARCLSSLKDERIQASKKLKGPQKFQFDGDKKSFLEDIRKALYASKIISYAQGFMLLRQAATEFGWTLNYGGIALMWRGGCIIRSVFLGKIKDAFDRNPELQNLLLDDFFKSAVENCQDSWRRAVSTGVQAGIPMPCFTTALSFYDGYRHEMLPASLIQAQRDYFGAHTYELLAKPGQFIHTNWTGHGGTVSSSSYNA

COc1cc(Cc2cnc(N)nc2N)cc(OC)c1OC
inhibition [1]: -19.7%
survival [2]: 17.1 (inactive)
insulin secretion stimulation [3]: -1.7% (inactive)
viability decrease [4]: -3% (inactive)
tube area decrease [5]: 2% (inactive)
GLP1 secretion stimulation [6]: 4.6% (inactive)
inhibition of viability [7]: 28.8% (inactive)
viability decrease (inhibition) [8]: 39.7% (inactive)
viability decrease (inhibition) [9]: 9.15% (inactive)
inhibition [10]: -0.293% (inactive)
mean signal [11]: 243 (inactive)
red/green cell ratio (normalised) [12]: 1.12 (inactive)
normalised cell number [12, 20]: 0.91
normalised cell number [12, 21]: 1.02
z-score [13, 22]: -0.0749 (inactive) and 0.787 (inactive) and 0.308 (inactive)
z-score [13, 23]: -0.219 and -0.384 and -0.669
remaining NAD [14]: 10 nM (inactive)
luciferase signal [15]: 48 AU (inactive)
z-score [16]: 0.49 (inactive) and 0.045 (inactive) and 0.71 (inactive)

COc1c2occc2cc2ccc(=O)oc12
inhibition [1]: 18.6%
survival [2]: 5.42 (inactive)
insulin secretion stimulation [3]: 1.9% (inactive)
viability decrease [4]: -33.7% (inactive)
tube area decrease [5]: 3.8% (inactive)
GLP1 secretion stimulation [6]: 2% (inactive)
inhibition of viability [7]: 8.3% (inactive)
viability decrease (inhibition) [8]: 26.9% (inactive)
viability decrease (inhibition) [9]: 8.4% (inactive)
inhibition [10]: 3.81% (inactive)
mean signal [11]: 248 (inactive)
red/green cell ratio (normalised) [12]: 1.15 (inactive)
normalised cell number [12, 20]: 0.84
normalised cell number [12, 21]: 0.96
z-score [13, 22]: -0.203 (inactive)
z-score [13, 23]: -0.0388
remaining NAD [14]: 10 nM (inactive)
luciferase signal [15]: 24 AU (inactive)
z-score [16]: 0.975 (inactive)

Cc1ccc(-n2nc(C(C)(C)C)cc2NC(=O)Nc2ccc(OCCN3CCOCC3)c3ccccc23)cc1
nuclear beta-catenin stimulation ([17]; at 10 µM): 13.4% (inactive)
nuclear beta-catenin stimulation ([17]; stimulation, at 2 µM): 7%
viability decrease [4]: 73% (active)
inhibition of viability [7]: 66.5% (active)
viability decrease (inhibition) [8]: 64.1% (active)
viability decrease (inhibition) [9]: 31% (inactive)
fold change ([18]; stronger effect = lower value, cell number ratio, induced over uninduced): 0.925 (inactive)
fold change ([18]; measured here: relative caspase fold change +Dox/-Dox): 0.866
cell count ([18]; measured here: total cells with miR-34 induction, stronger effect = lower value): 7750
cell count ([18]; measured here: total cells without miR-34 induction): 8380
z-score [13, 22]: -0.536 (inactive)
z-score [13, 23]: -0.851
viability ([19]; at 0.000305 µM, OCI-C5x cells, with rucaparib 10 µM, 100% = cells with rucaparib alone): 105% (inactive)
viability ([19]; at 0.000305 µM, OCI-C5x cells, without rucaparib): 123% (inactive)
viability ([19]; at 0.000305 µM, OCI-P5x cells, with rucaparib 20 µM, 100% = cells with rucaparib alone): 112% (inactive)
viability ([19]; at 0.000305 µM, OCI-P5x cells, without rucaparib): 115% (inactive)
viability ([19]; at 0.00122 µM, OCI-C5x cells, with rucaparib 10 µM, 100% = cells with rucaparib alone): 97.2% (active)
viability ([19]; at 0.00122 µM, OCI-C5x cells, without rucaparib): 113% (inactive)
viability ([19]; at 0.00122 µM, OCI-P5x cells, with rucaparib 20 µM, 100% = cells with rucaparib alone): 97.9% (active)
viability ([19]; at 0.00122 µM, OCI-P5x cells, without rucaparib): 104% (inactive)
viability ([19]; at 0.00488 µM, OCI-C5x cells, with rucaparib 10 µM, 100% = cells with rucaparib alone): 106% (inactive)
viability ([19]; at 0.00488 µM, OCI-C5x cells, without rucaparib): 116% (inactive)
viability ([19]; at 0.00488 µM, OCI-P5x cells, with rucaparib 20 µM, 100% = cells with rucaparib alone): 91.6% (active)
viability ([19]; at 0.00488 µM, OCI-P5x cells, without rucaparib): 111% (inactive)
viability ([19]; at 0.0195 µM, OCI-C5x cells, with rucaparib 10 µM, 100% = cells with rucaparib alone): 105% (inactive)
viability ([19]; at 0.0195 µM, OCI-C5x cells, without rucaparib): 120% (inactive)
viability ([19]; at 0.0195 µM, OCI-P5x cells, with rucaparib 20 µM, 100% = cells with rucaparib alone): 101% (inactive)
viability ([19]; at 0.0195 µM, OCI-P5x cells, without rucaparib): 108% (inactive)
viability ([19]; at 0.0781 µM, OCI-C5x cells, with rucaparib 10 µM, 100% = cells with rucaparib alone): 100% (inactive)
viability ([19]; at 0.0781 µM, OCI-C5x cells, without rucaparib): 107% (inactive)
viability ([19]; at 0.0781 µM, OCI-P5x cells, with rucaparib 20 µM, 100% = cells with rucaparib alone): 108% (inactive)
viability ([19]; at 0.0781 µM, OCI-P5x cells, without rucaparib): 109% (inactive)
viability ([19]; at 0.313 µM, OCI-C5x cells, with rucaparib 10 µM, 100% = cells with rucaparib alone): 107% (inactive)
viability ([19]; at 0.313 µM, OCI-C5x cells, without rucaparib): 114% (inactive)
viability ([19]; at 0.313 µM, OCI-P5x cells, with rucaparib 20 µM, 100% = cells with rucaparib alone): 97.2% (active)
viability ([19]; at 0.313 µM, OCI-P5x cells, without rucaparib): 101% (inactive)
viability ([19]; at 1.25 µM, OCI-C5x cells, with rucaparib 10 µM, 100% = cells with rucaparib alone): 107% (inactive)
viability ([19]; at 1.25 µM, OCI-C5x cells, without rucaparib): 115% (inactive)
viability ([19]; at 1.25 µM, OCI-P5x cells, with rucaparib 20 µM, 100% = cells with rucaparib alone): 96.1% (active)
viability ([19]; at 1.25 µM, OCI-P5x cells, without rucaparib): 95.3% (active)
viability ([19]; at 5 µM, OCI-C5x cells, with rucaparib 10 µM, 100% = cells with rucaparib alone): 117% (inactive)
viability ([19]; at 5 µM, OCI-C5x cells, without rucaparib): 144% (inactive)
viability ([19]; at 5 µM, OCI-P5x cells, with rucaparib 20 µM, 100% = cells with rucaparib alone): 96.1% (active)
viability ([19]; at 5 µM, OCI-P5x cells, without rucaparib): 94.8% (active)
